From PubChem BioAssay (NCI)
About 83,000 compounds went through this panel and 20% of them were active in at least one assay; those are over-represented in the sample as a whole.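 Cells were grown in 96-well plates and exposed to the test compound at a single concentration for 48 hours; results are reported as percent growth, with values below 10 considered active.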 A number with no mark means an inactive call. Calls of active or inactive are those of the source.

These molecules were tested on OVCAR-8 ovarian (assay: NCI-60 one-dose screen, 48 h (100 = growth as untreated, 0 = no growth, -100 = all killed)). Conditions: 10 µM.
In the case of `COc1cc2cc(C(=O)N3C[C@@H](CCl)c4c3cc(OC(=O)N3CCN(C)[C@@H]5CSSC[C@H]53)c3ccccc43)[nH]c2c(OC)c1OC`, the growth is reported as -30.2% (active).
For `CC1=C(CCC=O)C2=C(C)C3(CC3)[C@@](C)(O)C(=O)C2=C1`, the growth was -73.4% (active).
In the case of `COC(=O)C[C@](O)(CCC(C)C)C(=O)O[C@@H]1C(OC)=C[C@]23CCCN2CCc2cc4c(cc2[C@H]13)OCO4`, the growth is reported as -62.9% (active).
`O=C(/C=C/c1ccc(Cl)cc1)c1nc2ccccc2n1Cc1ccc(F)cc1` was tested, and the growth was 17.1%.
`CC[C@]12C=CCN3CC[C@@]4(c5ccc(OC)cc5N(C)[C@H]4[C@@](O)(C(=O)OC)[C@@H]1OC(=O)CCC[P+](C1CCCCC1)(C1CCCCC1)C1CCCCC1)[C@@H]32` was tested, and the growth was 1.19% (active).
`CC1=C2C(=C[C@@](C)(COP(=O)(Oc3ccccc3)Oc3ccccc3)[C@@H]2O)C(=O)[C@@](C)(O)C12CC2` was tested, and the growth was -68.5% (active).
With `CC(=O)Oc1ccccc1C(=O)NC([Se])=NC1CCCCC1` the growth was -56.4% (active).
With `CCOP(=O)(CC(F)(F)C(F)(F)F)OCC` the growth was -80.2% (active).
In the case of `CC(C)C[C@H](NC(=O)CNC(=O)C[C@H]1O[C@@H]2OC3(C)CC[C@H]4[C@H](C)CC[C@@H]([C@H]1C)[C@@]24OO3)B(O)O`, the growth is reported as 5.76% (active).
In the case of `C[C@H]1[C@@H](Oc2ccc(-c3cn(-c4ccnc5cc(Cl)ccc45)nn3)cc2)O[C@@H]2OC3(C)CC[C@H]4[C@H](C)CC[C@@H]1[C@@]24OO3`, the growth is reported as 16%.
With `C[C@H]1[C@H](OC(=O)CCC(=O)N(CCCc2cn(-c3ccc([N+](=O)[O-])cc3)nn2)CCNc2ccnc3cc(Cl)ccc23)O[C@@H]2OC3(C)CC[C@H]4[C@H](C)CC[C@@H]1[C@@]24OO3` the growth was 23.7%.
`COc1cc2cc(C(=O)N3C[C@@H](CCl)c4c3cc(OC(=O)N3CCN(C)[C@@H]5CSSC[C@@H]53)c3ccccc43)[nH]c2c(OC)c1OC` was tested, and the growth was -3.43% (active).
In the case of `COc1cc2cc(C(=O)N3C[C@@H](CCl)c4c3cc(OC(=O)N3CCN(C(=O)CCC(=O)N5CCN(C)CC5)[C@@H]5CSSC[C@@H]53)c3ccccc43)[nH]c2c(OC)c1OC`, the growth is reported as -32.1% (active).
In the case of `COC(=O)c1ccc(-n2cc(CCCN(CCNc3ccnc4cc(Cl)ccc34)C(=O)CCC(=O)O[C@@H]3O[C@@H]4OC5(C)CC[C@H]6[C@H](C)CC[C@@H]([C@H]3C)[C@@]46OO5)nn2)cc1`, the growth is reported as 20.9%.
For `O=C([Se]C1C=CCCC1)c1ccc(C(=O)[Se]C2C=CCCC2)s1` (stereo not given), the growth was -97.6% (active).
With `O=C(/C=C/c1cccc(Br)c1)c1nc2ccccc2n1Cc1ccc(F)cc1` the growth was 28.2%.
In the case of `CC[C@]12C=CCN3CC[C@@]4(c5ccc(OC)cc5N(C)[C@H]4[C@@](O)(C(=O)OC)[C@@H]1OC(=O)CCC[P+](c1ccc(C)cc1)(c1ccc(C)cc1)c1ccc(C)cc1)[C@@H]32`, the growth is reported as -85% (active).
`O=C(NC([Se])=NC1CCCCC1)c1ccccc1` was tested, and the growth was 40.9%.
In the case of `O=C(/C=C/c1ccc(F)cc1)c1nc2ccccc2n1Cc1ccc(F)cc1`, the growth is reported as 2.66% (active).
With `O=C(/C=C/c1ccccc1)c1nc2ccccc2n1Cc1ccc(Br)cc1` the growth was -18.5% (active).
`C=CC[Se]C(=O)c1cncc(C(=O)[Se]CC=C)c1` was tested, and the growth was -87.3% (active).
`COc1ccc(OC)c(/C=C/C(=O)c2nc3ccccc3n2Cc2ccc(F)cc2)c1` was tested, and the growth was 3.97% (active).
For `O=C(/C=C/c1ccc(F)cc1)c1nc2ccccc2n1Cc1ccc(Br)cc1`, the growth was -1.74% (active).
`CC[C@]12C=CCN3CC[C@@]4(c5ccc(OC)cc5N(C)[C@H]4[C@@](O)(C(=O)OC)[C@@H]1OC(=O)CCCC[P+](c1ccc(C)cc1)(c1ccc(C)cc1)c1ccc(C)cc1)[C@@H]32` was tested, and the growth was -86.6% (active).
`CC(C)N=C([Se])NC(=O)c1cccs1` was tested, and the growth was -36.8% (active).
`CC1=C(CCC=NNC(N)=O)C2=C(C)C3(CC3)[C@@](C)(O)C(=O)C2=C1` was tested, and the growth was -58.7% (active).
`Cc1ccc2[nH]c(=S)n(-c3ccc(F)cc3)c(=O)c2c1` showed a growth of 103%.
With `C#CC[Se]C(=O)c1ccc2n[se]nc2c1` the growth was 74.9%.
With `CC1=C(COCCOC(=O)c2ccc(S(=O)(=O)F)cc2)C2=C(C)C3(CC3)[C@@](C)(O)C(=O)C2=C1` the growth was -0.659% (active).
`CC12CCC3(CCC(=O)NCCCNc4ccnc5cc(Cl)ccc45)[C@@](C)(OO[C@]3(C)O1)O2` was tested, and the growth was -1.11% (active).
